# Values without a mark were called inactive. Results filed as inconclusive are left out. The source made the active and inactive calls. Unless noted, calls come from the whole dose curve; as a rule, active = well fitted curve in either direction with a large enough effect (not every such curve was filed as active); inconclusive = small, poorly fitted or top-dose-only effect, or another doubt; inactive = flat fitted curve, though single readings scatter.
# Assays:
# [1] = test system: HIV-1 nucleocapsid protein NCp7 (binding to TG oligonucleotide); test: HIV Nucleocapsid (AID 346; call rule not given here;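 note: potency is the fitted concentration of half-maximal effect; potency is for inhibitors that block NC binding and lower polarization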); settings: HIV-1 NC / fluorescein-TGTGTGTG probe, fluorescence polarization
# Method in brief: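 NCp7 100 nM + fluorescein TG4xF 10 nM; Hepes pH 7.5/250mM NaCl/1uM ZnCl2/0.004% PEG 20000; 1 hr RT; FP, 45 s exposure; oligo-only wells as negative control.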
# [2] = target: Lysosomal acid glucosylceramidase (Homo sapiens) (UniProt P04062); test: Glucocerebrosidase-p2 (AID 348; in the data active = potency below about 10 µM; note: potency is the fitted concentration of half-maximal effect); settings: purified GBA, blue fluorogenic substrate, 40 min
# Method in brief: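 Compounds titrated from 0.6 nM upwards against 0.2 nM enzyme in pH 5.9 citric acid/KH2PO4, taurocholate, tween-20; blue fluorogenic substrate 80 uM, 40 min room temperature, stopped and read Ex 365/Em 440 for AC50.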
# [3] = AP1 Signaling Pathway (AID 357); settings: ME-180 AP-1-bla reporter, EGF-induced, beta-lactamase ratio, 5 h; at 7.69 µM (top of the series) unless noted;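 note: ME-180 reporter cells stimulated with EGF at its EC50 level; % is set by controls: 0 for no effect and ±100 for the full control effect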
# Method in brief: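 Cells are seeded overnight, exposed to compound titrations and an EC50 level of EGF for 5 hours at 37 °C, then loaded with CCF4 dye for 2.5 hours. Beta-lactamase activity under the AP-1 element is read as a blue/green ratio.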
# [4] = target: Cytochrome P450 1A2 (Homo sapiens) (UniProt P05177); test: p450-cyp1a2 (AID 410; calls by dose curve; note: potency is the fitted concentration of half-maximal effect;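 for activity change, negative = inhibition: -100% = full effect of reference inhibitor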); settings: recombinant CYP1A2, luciferin-ME demethylation, luminescence; series mostly up to 11.4 µM
# Method in brief: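 Human CYP1A2 (20nM) demethylated Luciferin-ME at its Km (100uM) in 100mM KPO4. After 10 min compound preincubation, NADPH regeneration ran the reaction 60 min at room temperature. Luciferin was read by luminescence, normalized to 57 uM furafylline.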
# [5] = NFAT Signaling Pathway (AID 444); settings: Jurkat NFAT-bla M1, carbachol, beta-lactamase ratio, 5 h; at 7.69 µM (top of the series) unless noted;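 note: carbachol stimulus at about its EC50 of 1 µM final; % is set by controls: 0 for no effect and ±100 for the full control effect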
# Method in brief: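 Jurkat cells carrying an NFAT-driven β-lactamase reporter and co-transfected muscarinic M1 receptor were treated with compound plus carbachol (1 uM final, an EC50 level) for 5 h at 37 °C. CCF4 loading followed for 1 h at RT; 460/530 nm ratio gave %activity.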
# [6] = Stat Signaling Pathway (AID 446); settings: ME-180 SIE beta-lactamase reporter, IL-6 stimulated, 5 h; at 7.69 µM (top of the series) unless noted;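 note: ME-180 cervical cancer cells given 40 pM IL-6 alongside compound; SIE-controlled beta-lactamase reporter measured as 460/530 nm FRET emission ratio; % is set by controls: 0 for no effect and ±100 for the full control effect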
# Method in brief: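 ME-180 SIE-bla cells; overnight plating; cpd + IL-6 40 pM, 5 h, 37 C; LiveBLAzer 2.5 h RT; 460/530 nm emission ratio. Normalized to 300 pM IL-6 and 125 nM JAK inhibitor controls.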
# [7] = target: Glucocorticoid receptor (Homo sapiens) (UniProt P04150); test: GR-GFP Redistribution (AID 450;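 active = compounds whose dose series gives a full or clear partial fitted curve of increased nuclear translocation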; note: potency is the fitted concentration of half-maximal effect); settings: U2OS GR-GFP nuclear translocation, laser cytometry, 2 h
# [8] = target: Glucocorticoid receptor (Homo sapiens) (UniProt P04150); test: GR-EFC Redistribution (AID 451; calls by dose curve; note: potency is the fitted concentration of half-maximal effect); settings: CHO-K1 GR-EFC translocation, beta-gal luminescence, 2 h
# Method in brief: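 CHO-K1 cells stably expressing nuclear-localized β-gal enzyme acceptor and GR fused C-terminally to the enzyme donor fragment; ligand-driven nuclear translocation restores β-gal by complementation. Compounds titrated up to 46 uM final, 2 h at 37 °C; luminescence read.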
# [9] = target: Mitogen-activated protein kinase 10 (Mus musculus) (UniProt Q61831); test: JNK3 AlphaScreen Assay (AID 530); settings: JNK3 lysate, c-Jun phosphorylation; series mostly up to 57.1 µM;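 note: kinase came from lysate of stimulated human HepG2 cells; signal reports phosphorylation of biotinylated GST-cJun 1-79 at Ser73 with 10 µM ATP; % is set by controls: 0 for no effect and ±100 for the full control effect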
# Method in brief: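 JNK3 came from HepG2 lysates pre-activated with IL-1beta and TNF-alpha and phosphorylated biotinylated GST-cJun (1-79) at 10 uM ATP, pH 7.6, room temperature. Compounds were titrated. AlphaScreen signal used anti-phospho-cJun (Ser73) antibody.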
# [10] = target: 3',5'-cyclic-AMP phosphodiesterase 4B (Homo sapiens) (UniProt Q07343); test: qHTS Assay for Inhibitors of PDE-IV (AID 607; active = well fitted activation curve with a large enough effect in the main read-out, with a control signal flat, not every such curve was filed as active; note: % of control where 0% means no effect); settings: HEK293 ACTOne CNG channel cells, membrane potential fluorescence; series mostly up to 22.9 µM
# Method in brief: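 ACTOne HEK293 cells carry a modified cAMP-gated CNG channel and express endogenous PDE4; plated 1000 cells/well, compounds up to 22.9 uM final. Membrane-potential dye fluorescence (ex 535/em 590) was read; parental cells received 10 uM forskolin + 100 uM RO 20-1724.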
# [11] = target: Cytochrome P450 3A4 (Homo sapiens) (UniProt P08684); test: qHTS Assay for Activators of Cytochrome P450 3A4 (AID 885; active = well fitted activation curve with a large enough effect; note: nearly all actives have a fitted effect of over 65% in size); settings: recombinant CYP3A4, Luciferin-PPXE luminescence, 60 min; series mostly up to 57.1 µM
# Method in brief: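 20nM CYP3A4 + 25uM Luciferin-PPXE (=KM), 200mM KPO4; cpd 10 min RT; NADPH regen, 60 min RT; stop w/ detection buffer, 20 min; luminescence. Normalized to 57 uM ketoconazole.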
# Sequence of Glucocorticoid receptor (Homo sapiens) (P04150 whole entry, looked up, the tested form may be a part): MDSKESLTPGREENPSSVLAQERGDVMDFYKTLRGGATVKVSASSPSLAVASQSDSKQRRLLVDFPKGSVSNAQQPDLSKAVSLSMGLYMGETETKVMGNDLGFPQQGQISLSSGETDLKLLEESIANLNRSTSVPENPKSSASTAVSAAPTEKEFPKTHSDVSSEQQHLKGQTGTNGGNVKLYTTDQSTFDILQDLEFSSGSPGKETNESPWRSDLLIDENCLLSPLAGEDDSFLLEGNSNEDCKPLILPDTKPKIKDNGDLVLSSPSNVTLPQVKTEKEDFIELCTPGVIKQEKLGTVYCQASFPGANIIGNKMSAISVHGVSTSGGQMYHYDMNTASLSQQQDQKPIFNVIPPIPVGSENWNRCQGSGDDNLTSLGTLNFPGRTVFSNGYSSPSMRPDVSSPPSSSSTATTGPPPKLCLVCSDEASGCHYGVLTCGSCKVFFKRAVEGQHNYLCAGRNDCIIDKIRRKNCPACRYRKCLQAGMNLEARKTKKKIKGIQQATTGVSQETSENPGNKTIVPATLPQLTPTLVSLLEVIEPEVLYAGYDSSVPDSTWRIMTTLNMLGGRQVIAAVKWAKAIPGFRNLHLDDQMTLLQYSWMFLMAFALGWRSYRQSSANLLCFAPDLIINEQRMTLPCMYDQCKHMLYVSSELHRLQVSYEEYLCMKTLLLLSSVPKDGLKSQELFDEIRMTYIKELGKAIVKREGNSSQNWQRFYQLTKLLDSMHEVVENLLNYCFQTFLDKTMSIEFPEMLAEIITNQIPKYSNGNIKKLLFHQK
# Sequence of 3',5'-cyclic-AMP phosphodiesterase 4B (Homo sapiens) (Q07343 whole entry, looked up): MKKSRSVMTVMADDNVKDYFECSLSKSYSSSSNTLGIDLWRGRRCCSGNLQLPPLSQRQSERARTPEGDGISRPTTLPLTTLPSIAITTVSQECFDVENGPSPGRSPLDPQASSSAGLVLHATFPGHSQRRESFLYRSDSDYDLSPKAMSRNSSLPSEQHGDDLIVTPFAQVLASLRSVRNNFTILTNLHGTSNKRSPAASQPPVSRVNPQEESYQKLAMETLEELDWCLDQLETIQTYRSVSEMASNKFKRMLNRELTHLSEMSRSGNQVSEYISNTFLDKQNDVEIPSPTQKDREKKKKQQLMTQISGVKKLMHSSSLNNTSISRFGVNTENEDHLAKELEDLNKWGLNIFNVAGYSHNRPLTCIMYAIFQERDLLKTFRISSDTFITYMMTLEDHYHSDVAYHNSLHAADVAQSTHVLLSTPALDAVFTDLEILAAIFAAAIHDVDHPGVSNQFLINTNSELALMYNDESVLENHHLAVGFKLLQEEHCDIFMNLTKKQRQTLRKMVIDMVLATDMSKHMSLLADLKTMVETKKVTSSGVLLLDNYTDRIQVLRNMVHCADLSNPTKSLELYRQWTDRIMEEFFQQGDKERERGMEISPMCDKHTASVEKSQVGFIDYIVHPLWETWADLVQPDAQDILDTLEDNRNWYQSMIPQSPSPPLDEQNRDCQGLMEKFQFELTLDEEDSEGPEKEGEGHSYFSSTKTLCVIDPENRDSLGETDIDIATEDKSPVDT
# Sequence of Cytochrome P450 1A2 (Homo sapiens) (P05177 whole entry, looked up): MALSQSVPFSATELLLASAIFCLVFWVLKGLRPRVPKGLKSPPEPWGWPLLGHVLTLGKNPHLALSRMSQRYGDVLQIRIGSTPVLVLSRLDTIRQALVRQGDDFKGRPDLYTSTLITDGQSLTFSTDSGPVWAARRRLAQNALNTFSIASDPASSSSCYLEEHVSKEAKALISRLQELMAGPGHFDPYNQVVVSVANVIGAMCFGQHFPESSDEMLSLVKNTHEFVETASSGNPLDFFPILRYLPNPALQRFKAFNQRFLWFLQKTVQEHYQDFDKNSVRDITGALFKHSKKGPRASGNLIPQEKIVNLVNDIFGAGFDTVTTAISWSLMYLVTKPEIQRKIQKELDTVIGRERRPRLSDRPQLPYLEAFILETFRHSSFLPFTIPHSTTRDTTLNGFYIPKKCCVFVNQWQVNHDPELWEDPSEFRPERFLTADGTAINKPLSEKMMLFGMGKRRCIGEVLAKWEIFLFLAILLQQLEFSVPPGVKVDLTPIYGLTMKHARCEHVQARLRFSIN
# Sequence of Lysosomal acid glucosylceramidase (Homo sapiens) (P04062 whole entry, looked up): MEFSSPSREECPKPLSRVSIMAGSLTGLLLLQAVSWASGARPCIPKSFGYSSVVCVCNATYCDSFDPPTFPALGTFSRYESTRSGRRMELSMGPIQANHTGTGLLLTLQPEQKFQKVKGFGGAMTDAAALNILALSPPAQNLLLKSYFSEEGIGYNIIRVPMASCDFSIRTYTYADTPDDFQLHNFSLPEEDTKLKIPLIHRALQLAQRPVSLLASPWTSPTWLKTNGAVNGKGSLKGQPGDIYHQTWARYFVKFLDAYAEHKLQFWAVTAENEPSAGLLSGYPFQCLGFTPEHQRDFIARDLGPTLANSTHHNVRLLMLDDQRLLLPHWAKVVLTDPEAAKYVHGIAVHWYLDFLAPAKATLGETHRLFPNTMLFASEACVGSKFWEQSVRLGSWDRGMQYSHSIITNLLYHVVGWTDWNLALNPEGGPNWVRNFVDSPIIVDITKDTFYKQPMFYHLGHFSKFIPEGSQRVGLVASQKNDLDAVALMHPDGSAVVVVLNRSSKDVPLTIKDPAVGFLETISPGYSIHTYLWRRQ
# Sequence of Cytochrome P450 3A4 (Homo sapiens) (P08684 whole entry, looked up): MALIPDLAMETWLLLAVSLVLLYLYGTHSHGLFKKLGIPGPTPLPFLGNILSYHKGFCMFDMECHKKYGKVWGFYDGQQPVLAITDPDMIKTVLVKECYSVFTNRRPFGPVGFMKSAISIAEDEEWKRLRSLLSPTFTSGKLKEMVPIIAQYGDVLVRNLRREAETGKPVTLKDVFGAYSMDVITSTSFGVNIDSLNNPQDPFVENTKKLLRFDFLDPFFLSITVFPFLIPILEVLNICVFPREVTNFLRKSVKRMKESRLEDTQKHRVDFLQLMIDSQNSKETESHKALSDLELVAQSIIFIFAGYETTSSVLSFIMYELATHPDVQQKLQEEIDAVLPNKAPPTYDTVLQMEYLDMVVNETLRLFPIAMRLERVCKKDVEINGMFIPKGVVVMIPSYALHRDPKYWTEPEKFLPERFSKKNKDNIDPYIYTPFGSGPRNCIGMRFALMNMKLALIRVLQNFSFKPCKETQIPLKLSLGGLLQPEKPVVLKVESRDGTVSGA
structure (smiles),measurement,setting,value
FC(F)(F)c1ccccc1-c1ccc2ncnc(NCc3cccs3)c2c1,Potency,[1],> 20 µM
CS(=O)(=O)Nc1cccc(-c2ccc3ncnc(NC4CCNCC4)c3c2)c1,Potency,[1],> 20 µM
O=C(c1ccncc1)N1CCC[C@@]2(CCN(C(c3ccccc3)c3ccccc3)C2)C1,Potency,[1],> 20 µM
CN(C)c1ncc2nc(CCc3ccccc3)c(=O)n(CCc3ccccc3)c2n1,Potency,[1],> 20 µM
COc1ccc2[nH]cc(CCNc3cc(-c4ccc(C(=O)N(C)C)cc4)ncn3)c2c1,Potency,[1],> 20 µM
C[C@@H]1CC[C@@H]2N(C1)C[C@H]1[C@@](O)([C@H](O)C[C@]3(O)[C@H]4CC[C@H]5[C@]6(O)O[C@]4(C[C@]13O)[C@@]5(C)CC[C@@H]6O)[C@@]2(C)O,Potency,[2],> 11.4 µM
same,"activity change, negative = inhibition",[3],0.655%
same,Potency,[4],inactive
same,"activity change, negative = inhibition",[5],4.97%
same,"activity, negative = inhibition",[6],-1.33%
same,Potency,[7],> 46 µM
same,Potency,[8],> 9.22 µM
same,"activity change, negative = inhibition",[9],4.3% [at 11.4 µM]
same,outcome,[10],inactive
N#Cc1cccc(NC(=O)N2CCCC3(CCN(C(=O)Oc4ccccc4)CC3)C2)c1,Potency,[1],> 20 µM
same,Potency,[2],> 11.4 µM
same,"activity change, negative = inhibition",[3],-22.4%
same,Potency,[4],15.8 µM (active)
same,"activity, negative = inhibition",[6],-12.1%
same,Potency,[8],> 46 µM
same,outcome,[10],inactive
same,Potency,[11],inactive
